Inconclusive results are not listed. A call without a number means that no potency is given here. The source made the active and inactive calls. Calls follow the shape of the dose curve; as a rule, active = well fitted inhibition curve with a large enough effect; inconclusive = small, poorly fitted or top-dose-only effect; inactive = flat fitted curve, though single readings scatter.
What follows are compounds tested on Zika virus NS2B-NS3 protease (assay: Primary screen GU AMC qHTS for Zika virus inhibitors (AID 1347154; also: nearly all actives have a fitted effect of over 70% in size)). Conditions: Zika NS2B-NS3 unlinked protease, AMC fluorogenic substrate; series mostly up to 54.1 µM.
Outline: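 Unlinked Zika NS2B hydrophilic domain/NS3 protease domain noncovalent complex (25 nM final) in 10 mM Tris-HCl pH 8.0, 0.01% Tween 20, with AMC peptide substrate. Fluorescence (ex 340, em 450 nm) change over 15 min, room temperature; percent inhibition fitted to 4-parameter Hill equation.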
`C[C@]12CCC(=O)C=C1CC[C@@H]1[C@@H]2CC[C@@]2(C)[C@H]1CC[C@]2(C)O` was tested, and the Potency was “inactive”. `c1ccc(CN2CCNCC2)cc1` was tested, and the Potency was “inactive”. `Clc1cccc(SC2CCNCC2)n1` was tested, and the Potency was “inactive”. For `CNCC(=O)c1ccc(O)c(O)c1`, the Potency was “inactive”. With `COC(=O)C(Cl)C(=O)OC` the Potency was “inactive”. `CCCCCCC(=O)CCCCCC/C=C/C[C@@H](O)[C@H](O)[C@@](N)(CO)C(=O)O` was tested, and the Potency was “inactive”. In the case of `C=CCC1([C@H](C)CCC)C(=O)NC(=O)NC1=O`, the Potency is reported as “inactive”. For `O=C(Nc1ccc(Br)cc1)c1cc(Br)cc(Br)c1O`, the Potency was 35.5 µM (active). In the case of `COc1cccc2c1C(=O)c1c(O)c3c(c(O)c1C2=O)C[C@@](O)(C(=O)CO)CC3OC1CC(N2CCOC(OC)C2)C(O)C(C)O1` (stereo partly specified), the Potency is reported as “inactive”. With `CCN[C@@H](C)Cc1ccccc1` the Potency was “inactive”. For `CC(=O)C1CCOC1=O` (stereo unspecified), the Potency was “inactive”. With `c1ccc2c(c1)sc1ccccc12` the Potency was “inactive”. `C#CC(O)(C=CCl)CC` (stereo unspecified) was tested, and the Potency was “inactive”. In the case of `COP(=S)(OC)Oc1ccc(S(=O)(=O)N(C)C)cc1`, the Potency is reported as “inactive”. `CCOP(=S)(OCC)Oc1ccc2c(C)c(Cl)c(=O)oc2c1` was tested, and the Potency was “inactive”. For `COP(=S)(OC)SCN1C(=O)c2ccccc2C1=O`, the Potency was “inactive”. For `CC(C)(C)c1ccc(O)cc1`, the Potency was “inactive”. In the case of `CCN(CC)C(=O)[C@@H]1C=C2c3cccc4[nH]cc(c34)C[C@H]2N(C)C1`, the Potency is reported as 35.5 µM (active). `CC(C)C[C@H](CN)CC(=O)O` was tested, and the Potency was “inactive”. With `Nc1ccc([As](=O)(O)O)cc1` the Potency was “inactive”. In the case of `C[C@H]1[C@@H]2Cc3ccc(O)cc3[C@@]1(C)CCN2C`, the Potency is reported as “inactive”. With `Nc1nc(N)nc(NC2CC2)n1` the Potency was “inactive”. For `COP(=S)(OC)Oc1ccc(SC)c(C)c1`, the Potency was “inactive”. With `CCOC(=O)CC(SP(=S)(OC)OC)C(=O)OCC` (stereo unspecified) the Potency was “inactive”. With `O=C1OC(CCN2CCCCC2)OC1(c1ccccc1)c1ccccc1` (stereo unspecified) the Potency was “inactive”. In the case of `COC(=O)[C@@H](N)CCCN/C(N)=N/[N+](=O)[O-]`, the Potency is reported as “inactive”. In the case of `CC(C)NC(C)C`, the Potency is reported as “inactive”. `ClCCN1CCCC1` was tested, and the Potency was “inactive”. For `C[C@@H](N)[C@@H](O)c1ccccc1`, the Potency was “inactive”. In the case of `CC(C)=CC1C(C(=O)OCN2C(=O)C3=C(CCCC3)C2=O)C1(C)C` (stereo unspecified), the Potency is reported as “inactive”. With `C[C@]12CC[C@H]3[C@@H](CCC4=CC(=O)CC[C@@H]43)[C@@H]1CC[C@@H]2OC(=O)CCC1CCCCC1` the Potency was “inactive”. In the case of `CCC(CC)(CNC(=O)CCCO)c1cccc(OC)c1`, the Potency is reported as “inactive”. With `NC(=O)c1cc([N+](=O)[O-])cc([N+](=O)[O-])c1` the Potency was “inactive”. For `c1ccc(N2CCNCC2)cc1`, the Potency was “inactive”. In the case of `CC(C)(N)Cc1ccccc1Cl`, the Potency is reported as “inactive”. With `C[C@]12CCC(=O)C=C1CC[C@@H]1[C@H]3CC[C@](C)(O)[C@@]3(C)CC[C@@H]12` the Potency was “inactive”.

— PubChem BioAssay (NCATS)
Potency is read from the fitted curve at half-maximal effect.
